# From PubChem BioAssay
# Results filed as inconclusive are left out. Calls of active or inactive are those of the source.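 Rule for the calls, unless noted: active = RAM network inhibition above 8.4% in each of two replicates, 3 SD over the compound average; inconclusive = above 8.4% inhibition in only one replicate; inactive = 8.4% inhibition or less in each replicate.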
# Columns and labels:
# [1] = OD615 S. cerevisiae growth inhibition, permissive medium, pilot counter-assay, permissive growth control for S. cerevisiae lifespan shortening project (AID 705;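 active = growth inhibition above 25% in both replicates, a cutoff set 3 SD above the mean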); conditions: OD615, 24 h, at 10 µM, stronger effect = higher value
# [2] = Restrictive medium S. cerevisiae growth inhibition, OD615, pilot screen of yeast lifespan reduction project, restrictive growth control (AID 706;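 active = growth inhibition above a set limit, 3 SD over mean compound inhibition, in both replicates, cut at about 43% in these data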;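 note: modified DeaD lifespan yeast strain shifted to restrictive glucose medium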); conditions: OD615, 48 h, at 10 µM, stronger effect = higher value
# [3] = viability gain of MRP-1-high H69AR cells under doxorubicin, pilot screen, MRP-1 activator project, CellTiter-Glo, duplicate (AID 807;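 active = viability increase at or above a cutoff of the median across tested compounds plus 3 SD, cut at about 8.5% in these data, passing the limit was not always enough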;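 note: compound pretreatment 18-22 h then 72 h combined with doxorubicin; 0% = doxorubicin alone and 100% = vehicle without doxorubicin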); conditions: H69AR viability with doxorubicin, CellTiter-Glo luminescence; at 10 µM; stronger effect = higher value
# [4] = growth suppression of beta-catenin knockout HCT116, pilot screen, human colon tumor cells (AID 823;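 active = cell viability at or below a set limit in both duplicate runs, the limit being the all-compound median minus 4 SD, cut at about 23% in these data, passing the limit was not always enough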;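 note: 0% = wells killed by 20 µM Hyamine and 100% = untreated DMSO cell wells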); conditions: CellTiter-Glo, 60 h, at 10 µM, stronger effect = lower value
# [5] = growth suppression of PTEN-deleted HCT116, pilot screen, cell-based, HCT116 clonal line, CellTiter-Glo (AID 824;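 active = viability at or below 27.92% in each of two runs, the all-compound median minus 4 SD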;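 note: 0% = 20 µM Hyamine control and 100% = vehicle cell control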); conditions: 60 h, at 10 µM, stronger effect = lower value
# [6] = RAM signaling pathway blockade in yeast – S. cerevisiae, Pdr1DBD-CYC8 efflux-inhibited sensitized strain, primary screen (AID 1298);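 note: 0% = DMSO untreated cells without growth and 100% = 10 µM 1-NA-PP1 full growth; higher means more yeast growth rescued from 5-FOA killing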; conditions: S. cerevisiae cbk1-as DSE1-URA3 strain, 5-FOA growth OD615, 2 d; at 50 µM; stronger effect = higher value
# [7] = HUVEC growth inhibition – cell-based, human, primary screen (AID 575;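 active = viability at or below 30% in both replicate assays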;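 note: 100% = median of untreated cell wells with 0.1% DMSO on each plate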); conditions: HUVEC proliferation, CellTiter-Glo luminescence, 72 h; at 10 µM; stronger effect = lower value
# [8] = growth inhibitors of H69AR lung tumor, primary screen, human, duplicate replicates (AID 580;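 active = viability at or under a set limit in both replicates, limit being median viability minus 3 SD, cut at about 48% in these data, passing the limit was not always enough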;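 note: 100% = mean luminescence of untreated wells and 0% = no signal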); conditions: H69AR lung tumor cells viability, ATP luminescence, 72 h; at 10 µM; stronger effect = lower value
# [9] = reversal of MRP1-mediated doxorubicin resistance, pilot screen, H69AR cells, doxorubicin co-treatment (AID 601;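 active = viability loss from added drug above about 55%, and viability with drug at most 40%, in both replicates, limit read from the data, passing the limit was not always enough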); conditions: CellTiter-Glo, 72 h, at 10 µM; for differential viability (reversal): stronger effect = higher value
# [10] = 384-well plate pilot, post-Golgi transport modulator project, inhibition of yeast transport mutant growth (AID 636; in the data active = inhibition above about 31%); conditions: absorbance 615 nm, about 18 h, stronger effect = higher value
# [11] = growth suppression of yeast trafficking mutant, preliminary HTS, modulators of trafficking downstream of Golgi apparatus project, 1536-format plate, OD 615 nm (AID 637; in the data active = inhibition above about 30%); conditions: yeast transport mutant growth, absorbance 615 nm, 18 h; stronger effect = higher value
# [12] = inhibitors of the yeast RAM network, pilot screen, dse1pr::URA3 reporter, 5-FOA selection (AID 869;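 active = inhibition over a set limit, the all-compound mean plus 3 SD, in both replicate runs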;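 note: 0% = DMSO wells with no growth and 100% = 10 µM 1-NA-PP1 with full growth; RAM network block rescues cells from 5-FOA so hits raise OD615 growth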); conditions: S. cerevisiae dse1pr::URA3 5-FOA growth, OD615, 2 d; at 10 µM; stronger effect = higher value; strain carries analog-sensitive mutant Cbk1 kinase
# [13] = H69AR cells + 2 uM doxorubicin, measured here: viability with 2 uM doxorubicin, stronger effect = lower value
# [14] = H69AR cells, compound alone cytotoxicity
SMILES,growth inhibition [1],growth inhibition [2],viability increase [3],viability [4],viability [5],RAM network inhibition [6],viability [7],viability [8],differential viability (reversal) ([9]; H69AR cells + 2 uM doxorubicin),"viability [9, 13] [%]","viability [9, 14] [%]",inhibition [10],inhibition [11],inhibition [12]
O=C(CSc1nnc(Cn2c(=O)sc3ccccc32)n1-c1ccccc1)N1CCCC1,-8.58% (inactive),-14.4% (inactive),-1.4% (inactive),97.1% (inactive),97% (inactive),2.12% (inactive),–,–,–,–,–,–,–,–
OC(COCC1COc2ccccc2O1)CN1CCc2ccccc2C1 (stereo not drawn),-28.7% (inactive),-12.5% (inactive),-2.72% (inactive),86.4% (inactive),90.8% (inactive),1.37% (inactive),–,–,–,–,–,–,–,–
Cc1ccc(-c2cc(C(F)F)nc(NCc3cccnc3)n2)cc1,4.57% (inactive),-8.25% (inactive),–,51% (inactive),64.2% (inactive),0.76% (inactive),63.9% (inactive),80.3% (inactive),-2.5% (inactive),82.8,80.3,-2.63% (inactive),0.48% (inactive),1.65% (inactive)
O=c1c2ccccc2nc2c3ccccc3ncn12,-15.1% (inactive),-15.2% (inactive),-0.34% (inactive),103% (inactive),101% (inactive),6.01% (inactive),–,–,–,–,–,–,–,–
COc1ccc(-c2nc(CS(=O)CC(=O)NCc3ccc(Cl)cc3)c(C)o2)cc1 (stereo not drawn),-11.9% (inactive),4.36% (inactive),0.16% (inactive),72.4% (inactive),79.9% (inactive),7.34% (inactive),–,–,–,–,–,–,–,–
O=C(c1cccs1)N(C(=O)c1cccs1)c1ccccn1,-5.4% (inactive),-6.32% (inactive),-1.11% (inactive),96.8% (inactive),102% (inactive),4.17% (inactive),–,–,–,–,–,–,–,–
CCCSc1nc2c(cnn2-c2ccccc2)c(=O)[nH]1,-12.6% (inactive),-17.8% (inactive),-0.89% (inactive),105% (inactive),95.7% (inactive),-0.83% (inactive),–,–,–,–,–,–,–,–
O=C(Nc1nc2c(s1)CCCC2)c1cccnc1,-5.66% (inactive),-5.07% (inactive),0.28% (inactive),100% (inactive),92.2% (inactive),1.3% (inactive),–,–,–,–,–,–,–,–
N#Cc1nc(-c2ccc(F)cc2)oc1NCCN1CCOCC1,-0.47% (inactive),-8.75% (inactive),-2.06% (inactive),96% (inactive),92.3% (inactive),7.83% (inactive),–,–,–,–,–,–,–,–
Cc1cc(NC(=O)CSc2cn(CCNC(=O)c3ccc(Cl)cc3)c3ccccc23)no1,-4.83% (inactive),-1.28% (inactive),-0.7% (inactive),61.5% (inactive),57.3% (inactive),3.24% (inactive),–,–,–,–,–,–,–,–
CC(=O)NCc1cn2c(C)csc2n1,-16.9% (inactive),-3.26% (inactive),-3.88% (inactive),98.1% (inactive),90% (inactive),3.01% (inactive),–,–,–,–,–,–,–,–
CCSC(C)CC1C/C(=N/O)c2c(CC)noc2C1 (stereo not drawn),-0.005% (inactive),-4.39% (inactive),5.22% (inactive),93.6% (inactive),94.2% (inactive),0.17% (inactive),–,–,–,–,–,–,–,–
COC(=O)c1nc2n(n1)C(c1ccc(OC)c(OC)c1)C(C(=O)OC1CCCCC1)=C(C)N2 (stereo not drawn),-0.32% (inactive),-3.14% (inactive),-5.23% (inactive),97.5% (inactive),–,6.75% (inactive),88.9% (inactive),83.3% (inactive),-14.8% (inactive),98,83.3,-6.49% (inactive),-4% (inactive),2.87% (inactive)
Cc1ccc(C)c(N2CCN(CCCNC(=O)Cn3cc4c(n3)CCCCC4)CC2)c1,-6.4% (inactive),-0.285% (inactive),-7.67% (inactive),–,19.6% (active),4.06% (inactive),2.8% (active),–,-31.3% (inactive),68.4,37.1,-2.69% (inactive),4% (inactive),0.495% (inactive)
O=C(NCc1cccs1)C(Cc1ccccc1)NS(=O)(=O)c1cccs1 (stereo not drawn),-17.7% (inactive),-8.73% (inactive),-1.46% (inactive),94.3% (inactive),–,4.56% (inactive),95.7% (inactive),91.7% (inactive),4.5% (inactive),87.2,91.7,-3.16% (inactive),5.08% (inactive),1.43% (inactive)
CN(C)c1nc2ccc(OCCN3CCCCC3)cc2s1,-10.8% (inactive),0.795% (inactive),-0.48% (inactive),93% (inactive),94.3% (inactive),4.76% (inactive),–,–,–,–,–,–,–,–
Cn1c(Cn2c(=O)sc3ccccc32)nnc1SCC(=O)Nc1ccc(F)cc1,-6.3% (inactive),-13.1% (inactive),-0.7% (inactive),105% (inactive),97.8% (inactive),5.95% (inactive),–,–,–,–,–,–,–,–
FC(F)(F)c1nc(N2CCN(c3ccccc3)CC2)nc2c1CCCCC2,-16.6% (inactive),-18.3% (inactive),-0.3% (inactive),72.5% (inactive),73.4% (inactive),9.39% (inactive),–,–,–,–,–,–,–,–

SMILES,growth inhibition [1],growth inhibition [2],viability increase [3],viability [4],viability [5],RAM network inhibition [6],viability [7],viability [8],differential viability (reversal) ([9]; H69AR cells + 2 uM doxorubicin),"viability [9, 13] [%]","viability [9, 14] [%]",inhibition [10],inhibition [11],inhibition [12]
CCC(C(=O)N1CCN(c2cccc(Cl)c2)CC1)c1ccccc1 (stereo not drawn),1.93% (inactive),-5.71% (inactive),-4.98% (inactive),57.7% (inactive),63% (inactive),8.74% (inactive),–,–,–,–,–,–,–,–
CCCCOc1ccccc1NC(=O)CC1Nc2ccccc2NC1=O (stereo not drawn),6.14% (inactive),0.91% (inactive),-6.18% (inactive),–,–,7.51% (inactive),–,–,–,–,–,–,–,–
C#CCSc1nnc(-c2c[nH]c3ccccc23)n1C,0.22% (inactive),8.42% (inactive),-2.77% (inactive),98.3% (inactive),93.5% (inactive),-0.92% (inactive),–,–,–,–,–,–,–,–
COC(=O)c1cc(=O)[nH]c(SCc2cccc(C)c2)n1,-9.72% (inactive),-0.94% (inactive),-3.27% (inactive),102% (inactive),101% (inactive),6.8% (inactive),–,–,–,–,–,–,–,–
COC(=O)c1nnc(-c2ccccc2)c(-c2ccccc2)n1,-20.7% (inactive),-24.7% (inactive),-1.82% (inactive),104% (inactive),99.5% (inactive),9.17% (inactive),–,–,–,–,–,–,–,–
CCC(=O)N1c2ccccc2-c2nnc(SC)nc2OC1c1ccc(OC)c(OC)c1 (stereo not drawn),-7.65% (inactive),-7.5% (inactive),-2.71% (inactive),102% (inactive),94.1% (inactive),1.85% (inactive),–,–,–,–,–,–,–,–
CC(c1ccco1)N(C(=O)COc1ccc(Cl)cc1Cl)c1ccccn1 (stereo not drawn),-10.9% (inactive),-10.3% (inactive),-4.89% (inactive),–,65.6% (inactive),7.28% (inactive),71.6% (inactive),76.4% (inactive),3.06% (inactive),73.3,76.4,-6.71% (inactive),-10.3% (inactive),2.06% (inactive)
N#CC(=C1SC=CS1)c1nc(-c2ccccc2)cs1,5.05% (inactive),-6.89% (inactive),-3.21% (inactive),84.4% (inactive),–,9.12% (inactive),–,–,–,–,–,–,–,–
CCOc1ccc(-n2c(SCC(N)=O)nc3c([nH]c4ccccc43)c2=O)cc1,-16.6% (inactive),2.87% (inactive),-2.27% (inactive),62.5% (inactive),71.4% (inactive),11.2% (inactive),–,–,–,–,–,–,–,–
CCCCOc1ccc(S(=O)(=O)Nc2cc(OC)ccc2OC)cc1,-1.52% (inactive),-16.5% (inactive),0.92% (inactive),54.8% (inactive),71.3% (inactive),7.83% (inactive),–,–,–,–,–,–,–,–
O=S(=O)(NCC(O)COCc1ccco1)c1cccs1 (stereo not drawn),-10.3% (inactive),2.05% (inactive),-3.34% (inactive),92.8% (inactive),–,6.29% (inactive),114% (inactive),83.7% (inactive),-0.665% (inactive),84.3,83.7,-6.62% (inactive),-5.56% (inactive),1.09% (inactive)
CCN(CC)CCn1c(=S)[nH]c2ccccc2c1=O,-8.59% (inactive),6.18% (inactive),-1.56% (inactive),103% (inactive),98.1% (inactive),6.58% (inactive),–,–,–,–,–,–,–,–
O=C(OCC1COc2ccccc2O1)c1c(F)cccc1F (stereo not drawn),-5.97% (inactive),-0.835% (inactive),2.01% (inactive),93% (inactive),95.8% (inactive),7.73% (inactive),–,–,–,–,–,–,–,–
COc1cc(C(=O)NCCc2cn3ccc(C)cc3n2)cc(OC)c1OC,-4.97% (inactive),4.06% (inactive),-4.28% (inactive),96.5% (inactive),95.9% (inactive),2.94% (inactive),–,–,–,–,–,–,–,–
COc1cc(OC)c(NS(=O)(=O)c2coc(C(N)=O)c2)cc1Cl,-4.63% (inactive),-4.55% (inactive),-3.53% (inactive),105% (inactive),95.8% (inactive),6.88% (inactive),–,–,–,–,–,–,–,–
COc1ccccc1S(=O)(=O)Cc1ccc(C(=O)NCc2cccnc2)o1,0.915% (inactive),-0.525% (inactive),-1.11% (inactive),97.8% (inactive),94.9% (inactive),2.56% (inactive),–,–,–,–,–,–,–,–
COc1ccc(-n2c(SCC(=O)Nc3nccs3)nc3c(c2=O)SCC3)cc1,-1.01% (inactive),-11.5% (inactive),-3.87% (inactive),93.2% (inactive),84.6% (inactive),5.95% (inactive),–,–,–,–,–,–,–,–
